About 83,000 compounds went through this panel and 20% of them were active in at least one assay; those are over-represented in the sample as a whole.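 Activity criterion: percent growth below 10, measured after cells in 96-well plates were exposed to a single compound concentration for 48 hours.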 Values without a mark were called inactive. Activity calls are given as the source filed them.

Test systems include DU-145 prostate; K-562 leukemia; MALME-3M melanoma; MDA-MB-231 breast; RXF 393 renal; SF-268 CNS; SF-295 CNS; SF-539 CNS; UACC-257 melanoma; M14 melanoma.
Holding throughout (assay): NCI-60 one-dose screen, 48 h (100 = growth as untreated, 0 = no growth, -100 = all killed)
Conditions in all cases: 10 µM unless noted

Consider `O=C1NC(=O)C(CC(=O)n2c(-c3ccccc3)nc3ccccc32)C(=O)N1`, for which the growth in the test on DU-145 prostate was 108%; in the test on K-562 leukemia, 106%; in the test with MALME-3M melanoma it was 116%; in the test with MDA-MB-231 breast it was 98.9%; in the test on RXF 393 renal it was 101%; in the test on SF-268 CNS it was 99%. The growth is 97.3% with SF-295 CNS, 95.1% in the test with SF-539 CNS, 112% in the test with UACC-257 melanoma and 108% with M14 melanoma.
Turning to `Cn1c2ccccc2c2c3c(c4c5ccccc5n(CCCCCC#N)c4c21)C(=O)N(O)C3=O`, the growth in the test with DU-145 prostate is 16.3%; with K-562 leukemia, 16.2%; in the test on MALME-3M melanoma, 28.6%; in the test on MDA-MB-231 breast it was 27.9%; in the test on RXF 393 renal it was -21.8% (active); in the test on SF-268 CNS it was 12.2%. Moreover, the growth in the test on SF-295 CNS is 9.59% (active); in the test on SF-539 CNS, -33% (active); in the test on UACC-257 melanoma, 15.6%; with M14 melanoma, 1.43% (active).
`COC1=CC(=O)C(OC)=C(OC)C1=O`: the growth is 106% in the test with DU-145 prostate; 63.9% in the test with K-562 leukemia; 92.1% in the test on MALME-3M melanoma; 86% in the test with MDA-MB-231 breast; 111% in the test with RXF 393 renal; 94.3% in the test with SF-268 CNS. Besides, the growth was 99.3% in the test with SF-295 CNS, 90.7% in the test with SF-539 CNS, 107% with UACC-257 melanoma and 93.2% in the test on M14 melanoma.
As to `Nc1c(C(=O)Nc2cccc3c2OCCO3)sc2nc3c(cc12)C(=O)CCC3`, the growth in the test with DU-145 prostate was 22.2%; in the test on K-562 leukemia, 13.7%; in the test on MALME-3M melanoma it was 56.8%; with MDA-MB-231 breast it was 14.7%; in the test with RXF 393 renal, -18.5% (active); in the test on SF-268 CNS, 60.7%. Moreover, the growth was 21.9% with SF-295 CNS, -26.3% (active) with SF-539 CNS, 90.6% with UACC-257 melanoma and 33.6% in the test with M14 melanoma.
As to `COc1ccc(S(=O)(=O)NCCNc2nccc(-c3c(-c4cccc(N)c4)nc4sccn34)n2)cc1`, the growth in the test with DU-145 prostate is 105%; in the test with K-562 leukemia it was 88.9%; in the test on MALME-3M melanoma, 101%; with MDA-MB-231 breast, 104%; in the test with RXF 393 renal, 107%; with SF-268 CNS, 99.7%. Further, the growth is 99.2% with SF-295 CNS, 110% with SF-539 CNS, 102% in the test on UACC-257 melanoma and 102% in the test with M14 melanoma.
`Cc1ccc2c(c1)n([O-])c1cc(Cl)ccc1[n+]2=O`: the growth with DU-145 prostate was 101%; in the test with K-562 leukemia, 78.8%; in the test on MALME-3M melanoma, 97.8%; in the test with MDA-MB-231 breast it was 80.9%; with RXF 393 renal it was 107%; in the test with SF-268 CNS, 108%. Further, the growth in the test on SF-295 CNS is 109%; in the test on SF-539 CNS, 107%; with UACC-257 melanoma, 97.1%; in the test with M14 melanoma, 99%.
Consider `Cc1ccc(-c2nc(/C=N/Nc3cc(C)nc4ccc(Cl)cc34)c(C)o2)cc1`, for which the growth is 3.19% (active) in the test with DU-145 prostate; -10.9% (active) in the test with K-562 leukemia; -74.6% (active) with MALME-3M melanoma; -83.9% (active) in the test with MDA-MB-231 breast; -84.9% (active) with RXF 393 renal; -52.7% (active) with SF-268 CNS. The growth was 17.1% with SF-295 CNS, -77.7% (active) with SF-539 CNS, 107% in the test on UACC-257 melanoma and -14.2% (active) in the test with M14 melanoma.
In the case of `O=C1CCc2c(sc3[nH]c(=S)n(Cc4ccccc4)c(=O)c23)C1`, the growth is 64.1% with DU-145 prostate; 11.5% with K-562 leukemia; 69% with MALME-3M melanoma; 16.5% in the test with MDA-MB-231 breast; 20.8% with RXF 393 renal; 19.4% in the test on SF-268 CNS. The growth with SF-295 CNS is -13.9% (active); with SF-539 CNS, -12.6% (active); with UACC-257 melanoma, 29.1%; in the test with M14 melanoma it was 18.9%.
As to `COc1nc2c(cc1S(=O)(=O)c1ccccc1)CCc1c-2cnn1-c1ccc(Cl)cc1`, the growth in the test on DU-145 prostate is 110%; in the test on K-562 leukemia, 97.2%; with MALME-3M melanoma, 96.8%; with MDA-MB-231 breast it was 95.3%; with RXF 393 renal it was 96.2%; with SF-268 CNS, 104%. Besides, the growth in the test on SF-295 CNS was 88.3%; with SF-539 CNS, 100%; in the test with UACC-257 melanoma, 106%; in the test with M14 melanoma it was 97.5%.
Consider `COc1ccc(Cl)cc1Nc1nc(C(F)(F)F)ccc1C(=O)N/N=C/c1cccnc1`, for which the growth with DU-145 prostate was 53.7%; with K-562 leukemia it was 36.1%; in the test with MALME-3M melanoma it was 42.6%; in the test with MDA-MB-231 breast it was 49.3%; with RXF 393 renal, 60.9%; in the test on SF-268 CNS it was 48.9%. Also, the growth in the test on SF-295 CNS was 81.6%; in the test with SF-539 CNS, 45.9%; in the test with UACC-257 melanoma it was 72.7%; with M14 melanoma it was 52.9%.
In the case of `NS(=O)(=O)c1ccc(Nc2nc3n[nH]c(Nc4ccccc4)c3c(=O)[nH]2)cc1`, the growth with DU-145 prostate was 102%; in the test with K-562 leukemia, 96%; with MALME-3M melanoma it was 103%; with MDA-MB-231 breast, 97.7%; with RXF 393 renal, 115%; in the test on SF-268 CNS it was 97%. The growth was 102% in the test on SF-295 CNS, 97.1% in the test on SF-539 CNS, 97% with UACC-257 melanoma and 94.2% in the test with M14 melanoma.
On to `CC(=O)Nc1ccc2c(c1)c(NC(C)=O)nn2C(=O)Nc1ccc(Cc2ccccc2)cc1`, for which the growth was 83% in the test with DU-145 prostate; 18.2% in the test on K-562 leukemia; 86.5% in the test with MALME-3M melanoma; 69.9% in the test on MDA-MB-231 breast; 92.6% with RXF 393 renal; 46.6% in the test on SF-268 CNS. The growth is 54% in the test with SF-295 CNS, 80.9% in the test on SF-539 CNS, 87.2% in the test on UACC-257 melanoma and 63% in the test with M14 melanoma.
`CNC(=O)c1cc(Oc2ccc3nc(NC(=O)Nc4ccc(CN5CCOCC5)c(C(F)(F)F)c4)sc3c2)ccn1`: the growth in the test on DU-145 prostate is 31.5%; in the test with K-562 leukemia, 5.93% (active); in the test on MALME-3M melanoma, 8.17% (active); in the test on MDA-MB-231 breast, 28.8%; in the test with RXF 393 renal, 44.6%; in the test with SF-268 CNS, 34.9%. Also, the growth in the test with SF-295 CNS is 11%; in the test with SF-539 CNS, 16.5%; in the test with UACC-257 melanoma, 18%; with M14 melanoma, 23.2%.
